This is an account of results in ChEMBL document CHEMBL4808148, “HDAC6 screening dataset using tau-based substrate in an enzymatic assay yields selective inhibitors and activators” (2021).

Each structure is given as a SMILES string. Out of some 5,600 compounds screened, about 390 (7%) showed an effect of 50% or more. This excerpt belongs to a sample that is enriched for strong results. Positions of bridges follow the written chain, without caps; N, C: chain ends. Non-standard residues stand in square brackets, D forms with d. Residues, ends and D or L forms follow the SMILES beside them. hArg = N=C(N)NCCCC[C@H](N)C(=O)O; Mpa = O=C(O)CCS

One may read the inhibition as the change of the read-out against control, counted positive when it falls.

For the test, the target named is T1, Protein deacetylase HDAC6 (Homo sapiens) (UniProt Q9UBN7).
T1 sequence (whole entry): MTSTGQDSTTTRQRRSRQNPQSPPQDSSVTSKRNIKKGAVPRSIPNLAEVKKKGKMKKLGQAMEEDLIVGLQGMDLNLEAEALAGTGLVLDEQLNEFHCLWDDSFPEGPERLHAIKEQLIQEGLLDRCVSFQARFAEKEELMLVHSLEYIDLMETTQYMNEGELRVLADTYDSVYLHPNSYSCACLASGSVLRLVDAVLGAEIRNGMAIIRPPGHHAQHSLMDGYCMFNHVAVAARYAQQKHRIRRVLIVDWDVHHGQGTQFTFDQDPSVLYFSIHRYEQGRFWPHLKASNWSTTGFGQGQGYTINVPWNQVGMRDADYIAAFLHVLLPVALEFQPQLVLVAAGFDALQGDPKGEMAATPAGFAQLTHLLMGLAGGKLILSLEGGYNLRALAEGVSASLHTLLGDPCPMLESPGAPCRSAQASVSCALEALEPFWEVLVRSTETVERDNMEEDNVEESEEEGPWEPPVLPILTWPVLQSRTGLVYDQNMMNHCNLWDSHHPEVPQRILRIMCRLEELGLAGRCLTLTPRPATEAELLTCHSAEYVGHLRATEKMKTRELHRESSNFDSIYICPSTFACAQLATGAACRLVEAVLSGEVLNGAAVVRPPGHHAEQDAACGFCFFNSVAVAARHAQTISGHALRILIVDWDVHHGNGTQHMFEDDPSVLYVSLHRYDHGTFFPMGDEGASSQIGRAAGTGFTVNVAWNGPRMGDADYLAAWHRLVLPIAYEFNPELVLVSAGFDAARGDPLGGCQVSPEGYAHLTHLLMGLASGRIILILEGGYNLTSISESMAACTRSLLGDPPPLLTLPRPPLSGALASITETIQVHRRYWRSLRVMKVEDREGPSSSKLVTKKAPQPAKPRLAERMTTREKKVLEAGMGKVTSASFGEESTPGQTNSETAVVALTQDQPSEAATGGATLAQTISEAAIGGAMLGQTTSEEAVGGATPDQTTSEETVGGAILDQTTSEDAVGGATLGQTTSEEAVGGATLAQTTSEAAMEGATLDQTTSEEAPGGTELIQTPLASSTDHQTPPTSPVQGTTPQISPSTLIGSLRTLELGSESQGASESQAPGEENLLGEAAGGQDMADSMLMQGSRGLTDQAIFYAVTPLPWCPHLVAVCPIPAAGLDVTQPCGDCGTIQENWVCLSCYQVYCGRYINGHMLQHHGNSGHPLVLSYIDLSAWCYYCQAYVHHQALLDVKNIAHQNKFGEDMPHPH
As to conditions: at 10 µM.
Take `CC(C)N1CCN(c2ccc(C(=O)c3c(-c4ccc(O)cc4)sc4cc(O)ccc34)cc2)CC1`: the inhibition was 15%.

Turning to `O=C(O)COCCN1CCN([C@H](c2ccccc2)c2ccc(Cl)cc2)CC1`, the inhibition was -6.59%.

Turning to `O=C1c2ccccc2C(=O)C1c1ccc(Cl)cc1`, the inhibition came to 18.6%.

Take `Cc1ccc(-n2sc(=O)n(Cc3ccc(F)cc3)c2=O)cc1`: the inhibition was 41.5%.

As to `COc1ccc(-c2cc(=O)c3c(O)c(OC)c(O)cc3o2)cc1OC`, the inhibition worked out at 85.7%.

As to `CN(C)CCC1(c2ccc(Cl)cc2)Cc2ccccc2C(=O)O1` (racemic), the inhibition was found to be 3.8%.

Regarding `C=CC(=O)Nc1cccc(Oc2nc(Nc3ccc(N4CCN(C)CC4)cc3)nc3ccsc23)c1`, the inhibition is 14.3%.

`COc1cccc(NC(=O)/C=C/c2ccc(Cl)cc2)c1`: the inhibition came to 99.9%.

As to `O=C(Nc1ccc(O)cc1)c1ccccc1O`, the inhibition was determined as 85.3%.

As to `CC/C(=C(/CC)c1ccc(O)cc1)c1ccc(O)cc1`, the inhibition was 19.4%.

On to `CC1(C)CCC(C)(C)c2cc(C3(c4ccc(C(=O)O)cc4)OCCO3)ccc21`, for which the inhibition worked out at -3.33%.

In the case of `COc1cc(N)c(Cl)cc1C(=O)CCC1CCN(CCNS(C)(=O)=O)CC1`, the inhibition is -6.48%.

For `NS(=O)(=O)c1cc2c(cc1Cl)NCNS2(=O)=O`, the inhibition worked out at -9.26%.

With `Cc1cc(OI)c(C(C)C)cc1-c1cc(C(C)C)c(OI)cc1C`, the inhibition came to 7.55%.

With `CN[C@@H]1[C@@H](O)[C@H](O[C@@H]2[C@@H](O)[C@H](O[C@H]3O[C@H](CN)[C@@H](O)[C@H](O)[C@H]3O)[C@@H](N)C[C@H]2NC(=O)[C@@H](O)CN)OC[C@]1(C)O`, the inhibition was -4.97%.

Consider `CCc1c(-c2ccccc2)c(-c2ccccc2)nn1-c1ccccc1-c1cccc(OCC(=O)O)c1`, for which the inhibition was determined as 10.2%.

Regarding `NCCCC(N)C(=O)O` (centres undefined), the inhibition is -5.26%.

In the case of `CC(C)Oc1ccc(Cc2ccc(NC3=NCCN3)cc2)cc1`, the inhibition was found to be 64%.

Consider `O=C(O)COCCN1CCN(C(c2ccccc2)c2ccc(Cl)cc2)CC1` (centres undefined), for which the inhibition stood at -6.57%.

Take `O=C(CCCCCCC(=O)NO)NO`: the inhibition was 99.2%.

For `CC1=C(C(=O)Nc2cc3cn[nH]c3cc2F)C(c2ccc(C(F)(F)F)cc2)CC(=O)N1` (centres undefined), the inhibition is 24.4%.

Take `O=C(CCCCCN1C(=O)c2cccc3cccc(c23)C1=O)NO`: the inhibition worked out at 100%.

Take `COc1ccc2cc1Oc1ccc(cc1)C[C@H]1c3c(cc4c(c3Oc3cc5c(cc3OC)CCN(C)[C@@H]5C2)OCO4)CCN1C`: the inhibition is -6.05%.

As to `O=c1sn(-c2cccc3ccccc23)c(=O)n1Cc1ccccc1`, the inhibition amounted to 83.4%.

On to `CCN(CC)CCCCN1c2ccccc2Oc2ccc(Cl)cc21`, for which the inhibition worked out at 22.7%.

As to `Nc1ccc(C(=O)Oc2ccccc2)c(O)c1`, the inhibition is 108%.

Take `Nc1nc(NCCc2ccc(O)cc2)nc2nc(-c3ccco3)nn12`: the inhibition is 67.5%.

With `CCCCc1ccc(NS(=O)(=O)c2ccc(F)cc2)cc1`, the inhibition was 18.6%.

Consider `CSC[C@H](N)C(=O)O`, for which the inhibition worked out at 15.3%.

In the case of `CCOc1ccc(-c2nc(-c3cccc4c3CCC4NCCO)no2)cc1OCC` (centres undefined), the inhibition amounted to 26.2%.

For `C[C@H](NC(=O)Cc1cc(F)cc(F)c1)C(=O)N[C@H](C(=O)OC(C)(C)C)c1ccccc1`, the inhibition came out at 17.3%.

With `CC(C)NC(=O)c1ccc(C#Cc2ccncc2)cn1`, the inhibition is -5.33%.

Consider `NC(=O)C1=CN([C@@H]2O[C@H](COP(=O)(O)OP(=O)(O)OC[C@H]3O[C@@H](n4cnc5c(N)ncnc54)[C@H](O)[C@@H]3O)[C@@H](O)[C@H]2O)C=CC1`, for which the inhibition was 4.98%.

As for `Nc1ncnc2c1ncn2[C@@H]1O[C@H](C[C@@H](N)CC[C@H](N)C(=O)O)[C@@H](O)[C@H]1O`, the inhibition came to -9.09%.

Consider `O=C(O)C1=CCNCC1`, for which the inhibition is 5.63%.

For the compound `O=c1c(O)c(-c2cc(O)c(O)c(O)c2)oc2cc(O)cc(O)c12`, the inhibition turned out to be 100%.

Turning to `CC(C(=O)O)c1ccc(N2Cc3ccccc3C2=O)cc1` (centres undefined), the inhibition stood at 94.7%.

Take `N[C@H]1CCN(O)C1=O`: the inhibition came to -4.15%.

With `Cc1cc(C)cc(NC(=O)Nc2ccc(OS(N)(=O)=O)cc2)c1`, the inhibition amounted to 44.5%.

Turning to `N=C(N)NCCCC[C@@H]1NC(=O)CCSSC[C@@H](C(N)=O)NC(=O)[C@@H]2CCCN2C(=O)[C@H](Cc2c[nH]c3ccccc23)NC(=O)[C@H](CC(=O)O)NC(=O)CNC1=O` ([Mpa][hArg]GDWPC-NH2; disulfide 1-7), the inhibition was found to be 6.3%.

With `CCCCCCCCCCCCCCCCCCCCCC(=O)O`, the inhibition was -9.27%.

For `O=C1c2ccccc2C(Cc2ccncc2)(Cc2ccncc2)c2ccccc21`, the inhibition worked out at 3.99%.

As for `O=S(=O)(NC1CCNCC1)c1cc(S(=O)(=O)c2ccccc2)ccc1C(F)(F)F`, the inhibition was -7.14%.

Regarding `CCN(CC)CCCC(C)Nc1nc(C)cc(Nc2ccc3nc(C)cc(N)c3c2)n1` (centres undefined), the inhibition is -7.44%.

Take `Cc1ncc(-c2csc(N=C(N)N)n2)[nH]1`: the inhibition worked out at 3.96%.

Regarding `CC(C)(C)c1cc(O)c(C(C)(C)C)cc1O`, the inhibition is 10.7%.

As to `CCCCOc1cc(C(=O)OCCN(CC)CC)ccc1N`, the inhibition came to 16.8%.

For `CCS(=O)(=O)c1cccc(-c2cc(C(=O)NC3CCN(C)CC3)c(C)c3[nH]c4ncc(C)cc4c23)c1`, the inhibition was 12.4%.

Regarding `CCOC(=O)c1c(O)nc2cccc3c2c1-c1ccccc1C3=O`, the inhibition is 41.8%.
